Each structure is given as a SMILES string. Inconclusive results are not listed. Where a call stands in place of a potency, no number is given. Active and inactive are the calls of the source. Calls follow the shape of the dose curve; as a rule, active = well fitted inhibition curve with a large enough effect; inconclusive = small, poorly fitted or top-dose-only effect, or effect the other way; inactive = flat fitted curve, though single readings scatter.
Potency is read from the fitted curve at half-maximal effect.

Chain of Ubiquitin carboxyl-terminal hydrolase 2 (Homo sapiens) (O75604 whole entry, looked up): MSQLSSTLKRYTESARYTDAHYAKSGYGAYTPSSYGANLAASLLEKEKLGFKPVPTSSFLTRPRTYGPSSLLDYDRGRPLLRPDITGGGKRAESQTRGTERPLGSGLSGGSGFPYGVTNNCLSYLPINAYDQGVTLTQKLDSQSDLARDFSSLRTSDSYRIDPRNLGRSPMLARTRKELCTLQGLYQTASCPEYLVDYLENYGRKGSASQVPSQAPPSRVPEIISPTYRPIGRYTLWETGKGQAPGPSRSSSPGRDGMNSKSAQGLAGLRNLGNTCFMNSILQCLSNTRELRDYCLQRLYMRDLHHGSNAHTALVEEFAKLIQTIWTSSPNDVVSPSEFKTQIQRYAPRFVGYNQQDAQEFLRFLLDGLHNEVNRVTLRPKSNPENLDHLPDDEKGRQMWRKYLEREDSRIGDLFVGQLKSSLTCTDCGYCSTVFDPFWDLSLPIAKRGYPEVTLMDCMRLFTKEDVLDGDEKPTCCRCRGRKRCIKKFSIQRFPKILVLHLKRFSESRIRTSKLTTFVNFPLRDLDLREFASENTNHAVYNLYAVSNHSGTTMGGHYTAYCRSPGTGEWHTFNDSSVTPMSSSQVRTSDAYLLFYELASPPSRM

The target of the experiment is Ubiquitin carboxyl-terminal hydrolase 2 (Homo sapiens) (UniProt O75604). Description: Ub-rhodamine 110 based assay for inhibitors Ubiquitin-specific Protease USP2a. Also: nearly all actives have a fitted effect of over 50% in size. The conditions noted are these: USP2a Ub-rhodamine110 cleavage, fluorescence; series mostly up to 38.3 µM. The method, boiled down:
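Kinetic fluorescence (485/531 nm) read each minute over 7 min after adding Ub-Rhod110 (150 nM final) to USP2a (5 nM final). The enzyme had 30 min RT exposure to compounds beforehand in Tris pH 8.0 buffer with CaCl2, CHAPS and beta-ME.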
Take `CC1Cc2ccccc2N1C(=O)Cn1c(=O)oc2cc(S(=O)(=O)NC3CCCC3)ccc21` (stereo not given): the Potency entry is “inactive”.

Consider `Cc1ccccc1OCCn1nc(C(=O)O)c2ccccc2c1=O`, for which the Potency entry was “inactive”.

With `C=CCn1c(Br)nc2c1c(=O)n(C)c(=O)n2C`, the Potency result was “inactive”.

For `CC(=O)Nc1ccc(NC(=O)[C@@H](NC(=O)c2cccc(C)c2)C(C)C)cc1`, the Potency entry was “inactive”.

Turning to `Cc1cc(NC(=O)COC(=O)CCCOc2ccc(Cl)cc2C)no1`, the Potency result was “inactive”.

Regarding `COc1ccc(-c2noc(CSc3nnc(Cc4ccccc4)n3-c3ccc(Cl)cc3)n2)cc1`, the Potency entry was “inactive”.

For the compound `Cc1ccc2[nH]c3c(c2c1)CN(C(=O)CN1CCSCC1)CC3`, the Potency result is “inactive”.

Consider `COc1cccc(-c2csc3nnc(SCC(=O)NCc4cccs4)n23)c1`, for which the Potency entry is “inactive”.

For the compound `O=C(NCc1ccccc1)C1CCC1`, the Potency result is “inactive”.

Regarding `O=C(CN1CCC(O)CC1)N1c2ccccc2C=Cc2ccccc21`, the Potency entry was “inactive”.

For `Cc1noc(NS(=O)(=O)c2ccc(N3CC(O)=C(c4ccccc4)C3=N)cc2)c1C`, the Potency result is “inactive”.

Consider `CCn1c2ccccc2c2nc3ccccc3nc21`, for which the Potency entry is “inactive”.

Take `COc1ccc(NC(=O)CSc2ncccc2C(=O)OC(C)C)cc1OC`: the Potency result was “inactive”.

For the compound `O=C(COC(=O)c1cc(-c2ccc(Cl)s2)nc2ccccc12)NCc1ccco1`, the Potency is 11.2 µM (active).

Regarding `N#Cc1cc(Sc2ccccn2)c(Sc2ccccn2)cc1C#N`, the Potency entry was “inactive”.

Regarding `CCOc1ccc2nc(NC(=O)Nc3ccccc3)sc2c1`, the Potency result was “inactive”.

With `Cc1ccc(C2=NC(=O)/C(=C/c3cc(O)c(O)c(Br)c3)S2)cc1`, the Potency was 1.58 µM (active).

As to `O=C(Nc1ncccc1Cl)c1cccc(F)c1`, the Potency result is “inactive”.

As to `COC(=O)c1ccc(CSc2ncnc3ccccc23)o1`, the Potency result is “inactive”.

On to `O=C1Nc2ccc(S(=O)(=O)N3CCCCCC3)c3cccc1c23`, for which the Potency result was “inactive”.

Consider `O=C1CCCc2nc(N3CCN(c4ccccc4)CC3)ncc21`, for which the Potency result was “inactive”.

For `CCCCCCCCCCCCCCCC[N+](C)(C)CCN(Cc1ccc(OC)cc1)c1ncccn1`, the Potency was 11.2 µM (active).

For the compound `O=C(OCC(=O)N1CCCCC1)c1cc2ccccc2cc1O`, the Potency result was “inactive”.

As to `CC(=O)COc1ccc2c(-c3ccccc3)cc(=O)oc2c1`, the Potency entry is “inactive”.

Take `Cc1ccc(CN2C(=O)N/C(=C\c3cccn3-c3cccc(C(=O)O)c3)C2=O)cc1`: the Potency entry was “inactive”.

With `CC(C)(C)NC(=O)CSc1nc(O)cc(=O)n1-c1ccccc1F`, the Potency entry is “inactive”.

For the compound `N=c1sccn1CC(=O)Nc1ccc(S(=O)(=O)N2CCOCC2)cc1`, the Potency entry is “inactive”.

As to `CC(=O)NS(=O)(=O)c1ccc(NC(=O)c2cc(-c3ccc(C)c(C)c3)nc3ccccc23)cc1`, the Potency is 11.2 µM (active).

Consider `O=C(O)CC1(CC(=O)Nc2ccc3ccccc3c2)CCCCC1`, for which the Potency entry was “inactive”.

As for `O=C(O)c1cc(N2N=C(C(F)(F)F)/C(=C/C=C/c3ccco3)C2=O)ccc1Cl`, the Potency is 7.08 µM (active).

`COc1ccc(C(=O)Nc2ccc(N3CCCC3)cc2)cc1OC`: the Potency entry was “inactive”.

As for `CCOC(=O)CN1C(=O)S/C(=C/c2ccc(O)c([N+](=O)[O-])c2)C1=O`, the Potency result is “inactive”.

With `O=C(CCS(=O)(=O)c1ccc(Br)s1)NC1CCCC1`, the Potency entry is “inactive”.

In the case of `COC(=O)CSc1nnc(NC(=O)C2CC(=O)N(c3ccc(F)cc3)C2)s1` (stereo not given), the Potency was 11.2 µM (active).

Turning to `CC(C)c1ccc(C2=C(O)c3ccccc3C(=O)C2=O)cc1`, the Potency entry was “inactive”.

As for `O=C(CC1Oc2ccccc2NC1=O)NCc1ccc(Cl)cc1` (stereo not given), the Potency entry is “inactive”.

As for `COc1cc(NC(=O)COC(=O)CSc2ccccc2F)c(C)cc1[N+](=O)[O-]`, the Potency result is “inactive”.

Turning to `Cc1ccc(C(C(=O)NC2CCCC2)N2CCc3ccccc32)cc1` (stereo not given), the Potency result is “inactive”.

Take `CC(C)(C)C(=O)Nc1c2c(nc3c1CCC3)CCCC2`: the Potency result was “inactive”.

Consider `O=C(NC12CC3CC(CC(C3)C1)C2)C1=COCCO1`, for which the Potency result is “inactive”.
